Experimental data from PubChem BioAssay (Tox21).
Inconclusive results are not listed. Entries that show only a call come without a potency. Activity calls are given as the source filed them. Calls follow the shape of the dose curve; as a rule, active = well fitted inhibition curve with a large enough effect in the repeat runs; inconclusive = weak or mixed curves, or effect the other way; inactive = no such curve, though single readings can be large or run the other way.

experiment: qHTS assay to identify small molecule antagonists of the retinoic acid receptor (RAR) signaling pathway (AID 1159552; also: nearly all actives have a fitted effect of over 50% in size); details: C3RL4 RARE luciferase reporter, retinol-stimulated, 6 h; series mostly up to 92.4 µM
From the text: National Center for Advancing Translational Sciences [NCATS]
NIH Chemical Genomics Center [NCGC]
U.S. Environmental Protection Agency [EPA]
National Institutes of Environmental Health Sciences [NIEHS]
National Toxicology Program [NTP]
U.S. Food and Drug Administration [FDA]
All-trans Retinoic acid (atRA) is the potent natural metabolite of retinol and plays an important role in normal embryonic development and maintenance of cellular phenotype in adult animals. atRA is the activating ligand for the retinoic acid receptors (RARs) which form heterodimers with retinoid X receptors (RXRs) on the retinoic acid response element (RARE). Through activation of the RAR/RXRs nuclear receptors, atRA regulates the transcription of a large number of protein-coding genes and regulatory RNAs. Intracellular levels of atRA are controlled by the retinol signaling pathway (RSP) that regulates the biosynthesis and catabolism of atRA to maintain physiological levels. Chemicals that interfere with the RSP can cause abnormal intracellular levels of atRA and therefore are potential developmental toxicants. To assess compounds for the potential adverse effect on embryonic development through interfering with retinol signaling, a cell-based RARE luciferase reporter gene assay was used. C3RL4 cell line (OARSA/CFSAN/FDA, Laurel, MD) was used to screen Tox21 10K compound library for identifying inhibitors of the RSP.
Tox21 Assay Protocol Summary:
C3RL4 cells were seeded at 1,000/well in 4 uL of assay medium into white solid 1,536-well tissue culture plates (Greiner Bio-One North America Inc. Monroe, NC) using a Multidrop Combi (Thermo Scientific, Waltham, MA) dispenser. After incubation at 37 C and 5% CO2 for an overnight, 23 nL of compounds dissolved in DMSO, positive control or DMSO only were transferred by a Pintool station (Kalypsys, San Diego, CA). One ul of 1 uM (final concentration) of Retinol was added right after the compound addition by using a Flying Reagent Dispenser (FRD) (Aurora Discovery, San Diego, CA). After 6 hr incubation at 37 C and 5% CO2, 5 uL of Amplite Luciferase reagent (AAT Bioquest Inc. Sunnyvale, CA) was added to each assay plate using an FRD. Luminescence was quantified on a ViewLux plate reader (PerkinElmer, Waltham, MA) after 30 min incubation at room temperature.

Structure (SMILES) | Potency
Nc1nc(N)nc(NC2CC2)n1 | inactive
CNC(=O)O/N=C/C(C)(C)S(C)=O (stereo not given) | inactive
COC(=O)Nc1cccc(OC(=O)Nc2cccc(C)c2)c1 | inactive
COP(=S)(OC)Oc1ccc(SC)c(C)c1 | inactive
Clc1cnc(Oc2ccc(Oc3ncc(Cl)cc3Cl)cc2)c(Cl)c1 | inactive
O=[N+]([O-])c1cc([As](=O)(O)O)ccc1O | inactive
CCCCCCCCCCCCCCCCCC(=O)O | inactive
CN(C)C(=O)Nc1cccc(C(F)(F)F)c1 | inactive
N#Cc1ccccn1 | inactive
O=[N+]([O-])c1ccc(Cl)c(Cl)c1 | inactive
Cc1cc(O)ccc1Cl | inactive
CCSC(=O)N1CCCCCC1 | inactive
CN(C)NC(=O)CCC(=O)O | inactive
CC[N+](=O)[O-] | inactive
Cc1ccc(N)cc1 | inactive
CCOC(=O)CC(SP(=O)(OC)OC)C(=O)OCC (stereo not given) | inactive
CNC(=O)O/N=C(\SC)C(=O)N(C)C | inactive
Nc1ncc([N+](=O)[O-])s1 | inactive
CNC(=O)O/N=C/C(C)(C)S(C)(=O)=O | inactive
ClC(Cl)c1ccccc1 | inactive

Structure (SMILES) | Potency
Cc1cccc(C)c1NC(=O)CN1CCCC1=O | inactive
Cc1ccc(N=C=O)cc1N=C=O | inactive
CC(C)c1cccc(C(C)C)c1O | inactive
Nc1ccc(N)cc1 | inactive
C=C(C)C(=O)OCC(CC)CCCC (stereo not given) | inactive
ClCCOCCCl | inactive
Cl[C@H]1OCCO[C@@H]1Cl | inactive
C=CC(=O)OCCCCCC(C)C | inactive
O=C/C=C/c1ccccc1 | inactive
N#Cc1cccc(C#N)c1 | inactive
N#CN=C(N)N | inactive
Nc1cc(Cl)cc(Cl)c1 | inactive
CNCC(O)c1ccc(O)cc1 (stereo not given) | inactive
CNc1cnn(-c2cccc(C(F)(F)F)c2)c(=O)c1Cl | inactive
C/C=C/c1ccc2c(c1)OCO2 | inactive
CN1C(=O)CCS(=O)(=O)C1c1ccc(Cl)cc1 (stereo not given) | inactive
Cc1cc(Cl)ccc1OC(C)C(=O)O (stereo not given) | inactive
CN(C)C(=O)C(c1ccccc1)c1ccccc1 | inactive
COc1nc(NC(C)C)nc(NC(C)C)n1 | inactive
CNC(=O)O/N=C/C(C)(C)SC | inactive
